Whole data set: some 68,000 sequences, median “fluorescence intensity (a.u.)” near 9,100, cut for the highest 2% near 16,000. Only a selection was taken, and the highest values are over-represented in it overall.
Each sequence was assayed against OsWRKY34 (Oryza sativa, UniProt Q0JBA9 1-250) (assay: protein-binding microarray (RPBM); PBS, 2% BSA, 51.3 ng/ul salmon testes DNA, 50 uM zinc acetate, 200 nM TF, 25 C, 1 h; high values mean tight binding). Settings: protein: recombinant; tags: N-terminal polyhistidine and DsRed monomer fusion (pET32a); label: CyDye5-dUTP incorporated in the synthesized complementary strand; 3' TTTTT single-stranded linker to array surface; dsDNA, one strand shown.
Method in brief: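 The binding signal is fluorescence intensity per array feature (arbitrary units). Readings came from an Axon 4000B scanner after a washed, 2% BSA-blocked, double-stranded custom Agilent array had been incubated for 1 h at 25 °C with 200 nM protein and 50 µM zinc acetate. The protein was a Ni–NTA-purified transcription factor fused N-terminally to polyhistidine and DsRed, expressed in E. coli BL21-CodonPlus.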

OsWRKY34, sequence (Q0JBA9 entry or part of it): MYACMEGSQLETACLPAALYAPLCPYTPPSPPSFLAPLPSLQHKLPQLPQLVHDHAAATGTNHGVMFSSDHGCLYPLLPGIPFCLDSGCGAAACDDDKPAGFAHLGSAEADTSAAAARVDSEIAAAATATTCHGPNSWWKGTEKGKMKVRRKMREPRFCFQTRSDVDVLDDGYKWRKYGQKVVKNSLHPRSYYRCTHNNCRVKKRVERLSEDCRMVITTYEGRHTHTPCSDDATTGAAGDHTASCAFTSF

Row | Sequence | binding signal
1 | GGAGTGTGGCGGAGCGGGAGTTCGCGGGCGGACGGCGGGGCGGAGTCACCTAGTGCAG | 11700 fluorescence intensity (a.u.)
2 | ATACTCCCTTCGTTTCGAAATGTTTGACGCCGTTGACTTTCGGAGTCACCTAGTGCAG | 14300 fluorescence intensity (a.u.)
3 | AATCTTCTAACCACCGTACGTTCTCCTCGCACTATAAATACGGAGTCACCTAGTGCAG | 11500 fluorescence intensity (a.u.)
4 | TCATTCCGATTTGGTGGGGTTTGAGTTTGATTGATTCTTTCGGAGTCACCTAGTGCAG | 19300 fluorescence intensity (a.u.)
5 | CATTCCGGTTGGTGTTTTTCGCTTGATTTGTACTACTATTCGGAGTCACCTAGTGCAG | 18500 fluorescence intensity (a.u.)
6 | AAATATTTGACCGTTCGTTTATTATTTTTATTTTTTTTACCGGAGTCACCTAGTGCAG | 12200 fluorescence intensity (a.u.)
7 | CCGTTCGCCACGTCCATCCGTTTTCTGTGCCATAGGCAGGCGGAGTCACCTAGTGCAG | 9340 fluorescence intensity (a.u.)
8 | GAGGAGAGCAGAACAGAACAAGAGGAGGAGAACAAAAAAACGGAGTCACCTAGTGCAG | 8230 fluorescence intensity (a.u.)
9 | GCGGCTTCTTCTCGGGGTGGATTTGGTGGTGGTTTTTTTTCGGAGTCACCTAGTGCAG | 21500 fluorescence intensity (a.u.)
10 | AACATTTATTTCCATATCTTCATATATGGTTCCATATGAACGGAGTCACCTAGTGCAG | 8400 fluorescence intensity (a.u.)
11 | AAATATGGTGGGCCCCACATGGCTGCGCCTCAAGCTTCTCCGGAGTCACCTAGTGCAG | 9100 fluorescence intensity (a.u.)
12 | AGTGTTGACCAGCTTTGACCACCTTACCCAACTCCTTGTGCGGAGTCACCTAGTGCAG | 17200 fluorescence intensity (a.u.)
13 | TTGACGCCGTTGACTTTTTAAAAAATATTTGACCGTTCTTCGGAGTCACCTAGTGCAG | 37100 fluorescence intensity (a.u.)
14 | ATACTCGCTCCGTGTTTTAATATATGACGCTGTTGATTTTCGGAGTCACCTAGTGCAG | 12700 fluorescence intensity (a.u.)
15 | GCACTTATCGTTTATTTTCTTATAATTTATTTTATCATTGCGGAGTCACCTAGTGCAG | 8830 fluorescence intensity (a.u.)
16 | TCTATTTTATAATCGGTGTGTTTGACTGGTATTTTTTAGCCGGAGTCACCTAGTGCAG | 8930 fluorescence intensity (a.u.)
17 | GAGATGGAGGTGGAGGTGGTGGAGGGGACGACGATGGTGGCGGAGTCACCTAGTGCAG | 9610 fluorescence intensity (a.u.)
18 | ACACCGTTGACTTTTTAGCACGTGTTTGACCGTTCACCTTCGGAGTCACCTAGTGCAG | 26900 fluorescence intensity (a.u.)
19 | TTATAAACTTGGTCAAACTTAATAAAGTTTGACTAGAAAACGGAGTCACCTAGTGCAG | 8320 fluorescence intensity (a.u.)
20 | ATGTTTGACACCGTTGATTTTTTAACACATGTTTGACCGTCGGAGTCACCTAGTGCAG | 9910 fluorescence intensity (a.u.)

Row | Sequence | binding signal
21 | GGGCGTGGTGGTGGTGGTGGTGGTTATACGGTTTTCGGTTCGGAGTCACCTAGTGCAG | 25900 fluorescence intensity (a.u.)
22 | GGTGGGGTTGGCAGCTTTCGTGCTTGGTCAACCGGGCATGCGGAGTCACCTAGTGCAG | 8520 fluorescence intensity (a.u.)
23 | CTGCTGCGAGGGTGGGTGTTGCTTGTACCGGGCGGGGATGCGGAGTCACCTAGTGCAG | 20300 fluorescence intensity (a.u.)
24 | CCCTTGGGTTGGGTTGTGTTGCTCCCTCTGCTGCATTAATCGGAGTCACCTAGTGCAG | 18100 fluorescence intensity (a.u.)
25 | AACCTACTAGCTAGCTTAGTGTACTCTGTGTACTGTATATCGGAGTCACCTAGTGCAG | 8190 fluorescence intensity (a.u.)
26 | CTGGGTGGGGAATTGGTTTAGTGAAGGATTAGTTGCTGATCGGAGTCACCTAGTGCAG | 9770 fluorescence intensity (a.u.)
27 | CCGTCCGCCATTGCAGCTTCGTTGTTCTGTACCTTCTTGCCGGAGTCACCTAGTGCAG | 10900 fluorescence intensity (a.u.)
28 | CTGCGGGGAGGTGTAGGAGGAGGAGGGCGGAGGAGGTGGTCGGAGTCACCTAGTGCAG | 8780 fluorescence intensity (a.u.)
29 | ACCTGGCTGTGCATGTACTACCCCAATGCATTTCTCTCTCCGGAGTCACCTAGTGCAG | 8250 fluorescence intensity (a.u.)
30 | CATTATTAAAATATATATGTGTTACATTCGGTATTATATTCGGAGTCACCTAGTGCAG | 8650 fluorescence intensity (a.u.)
31 | CAGTGTATATTTCAGTGTATATTTGGTAGATTTGGTAGTACGGAGTCACCTAGTGCAG | 8310 fluorescence intensity (a.u.)
32 | GCAACCACTGTCTCGCTCTCCGCCGCCATCGCCGCCGCCGCGGAGTCACCTAGTGCAG | 10500 fluorescence intensity (a.u.)
33 | CGCCGCCGCATCTCCTCCTTCCTCTCTTGGCAACTGTCGGCGGAGTCACCTAGTGCAG | 8300 fluorescence intensity (a.u.)
34 | TGGGGATGTGTTGTGGTGAGCTGGAAAGTGCAAACTGGTTCGGAGTCACCTAGTGCAG | 9630 fluorescence intensity (a.u.)
35 | CCCTCGTCTTCTTCTCCACGCGACGCCGGTCAAAGTTTGACGGAGTCACCTAGTGCAG | 10700 fluorescence intensity (a.u.)
36 | ATCCCGCTTATCCCACTTCTAATTCATTTTTTCTTTTAAACGGAGTCACCTAGTGCAG | 10900 fluorescence intensity (a.u.)
37 | GATCACATGGGCCACACTTTTTTTTAATTATTTTTTGTGTCGGAGTCACCTAGTGCAG | 8040 fluorescence intensity (a.u.)
38 | TAATTTTTATAGGCCTGTTCATATTTTCTACCGTTGATTTCGGAGTCACCTAGTGCAG | 10300 fluorescence intensity (a.u.)
39 | AACTTTACTTTTTCTCATAGTGTTGATTAGATATATGTTTCGGAGTCACCTAGTGCAG | 10600 fluorescence intensity (a.u.)
40 | CCCGACCAAACACTACGAACTCTTCTACCTTCTTTGTTTCCGGAGTCACCTAGTGCAG | 12600 fluorescence intensity (a.u.)

Row | Sequence | binding signal
41 | GGGGATCAGGAGGGATGGGGATTGGGGAGACGAGTGGATGCGGAGTCACCTAGTGCAG | 8330 fluorescence intensity (a.u.)
42 | TGTTTCTATCTCGTATCTTCTCTTCCAAGCATGTATTTCCCGGAGTCACCTAGTGCAG | 8650 fluorescence intensity (a.u.)
43 | GATTGGGCGATTTCATCTTCTTCTTGGCCTTGAGGCGGTACGGAGTCACCTAGTGCAG | 10000 fluorescence intensity (a.u.)
44 | CACCTGACCCATTCTTGCTTACCTTATATTTAGCATACTCCGGAGTCACCTAGTGCAG | 8160 fluorescence intensity (a.u.)
45 | TGTTTGACGCCGTTGACTTTTTTAAACATGTTTGACCATTCGGAGTCACCTAGTGCAG | 34200 fluorescence intensity (a.u.)
46 | CGCCGTTGACTTTTTAAAATTTGTTTGACCGTTCGTCTTACGGAGTCACCTAGTGCAG | 30700 fluorescence intensity (a.u.)
47 | CCCTCCGTTTCAAAATGTTTGACACCGTTGACTTTTTAATCGGAGTCACCTAGTGCAG | 14900 fluorescence intensity (a.u.)
48 | CCCTAAACAGGTCAACCTCAGGTGTTGACTAGAGTACTAGCGGAGTCACCTAGTGCAG | 8290 fluorescence intensity (a.u.)
49 | TCTATTTTATTTGGGTGGGGATAGTTTTAGTGGGAATTTGCGGAGTCACCTAGTGCAG | 24200 fluorescence intensity (a.u.)
50 | CTTAGTTCTCCGCGCTATTCACTTCTGCGCCGTCGCTTTTCGGAGTCACCTAGTGCAG | 8640 fluorescence intensity (a.u.)
51 | CTGTTACTTCACAGTTATTTTTGTTGGGTGGGGACGTGGGCGGAGTCACCTAGTGCAG | 12600 fluorescence intensity (a.u.)
52 | TATTTGATCCCGTTTTTTAAAATCGAGCTTACCGTTTGACCGGAGTCACCTAGTGCAG | 10500 fluorescence intensity (a.u.)
53 | AATAATAAGAACGGTCAAACATATGCTAAAAAGTCAACGGCGGAGTCACCTAGTGCAG | 11500 fluorescence intensity (a.u.)
54 | CATCCCAAAATATTTGACGTCGTTGACTTTTTTAAAAGTGCGGAGTCACCTAGTGCAG | 18000 fluorescence intensity (a.u.)
55 | TAATATATGATCATACTTGTTTTATATACATTGTGTCTTGCGGAGTCACCTAGTGCAG | 9830 fluorescence intensity (a.u.)
56 | AATCTACACTAATTCTTCTGGTCTACACATTAAGTTATGACGGAGTCACCTAGTGCAG | 8670 fluorescence intensity (a.u.)
57 | GGAGAGGGAGCGGGAGAGGGAGGATTGGAGGATGTGGGGACGGAGTCACCTAGTGCAG | 8940 fluorescence intensity (a.u.)
58 | ATCACAATAGTAACTATACTCTACAATCCATGGTTTCTTACGGAGTCACCTAGTGCAG | 8960 fluorescence intensity (a.u.)

Source: PMC7819943, “Rice protein-binding microarrays: a tool to detect cis-acting elements near promoter regions in rice”
